Assay [1] is described as follows: Nuclear factor erythroid 2-related factor 2/antioxidant responsive element (Nrf2/ARE) small molecule agonists: qHTS cell viability counter screen in human keratinocytes (AID 1919968; active = well fitted cell-killing curve with a large enough effect in the repeat runs; note: nearly all actives have a fitted effect of over 55% in size; note: potency is the fitted concentration of half-maximal effect). Summed up:
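Viability counter-screen: KeratinoSens reporter cells, DMSO-delivered compounds, 23 h at 37 C, CellTiter-Fluor fluorescence.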
(In general: qHTS replaces the single test concentration by a dilution series.)

Assay [2] is described as follows: Nuclear factor erythroid 2-related factor 2/antioxidant responsive element (Nrf2/ARE) small molecule agonists: luciferase reporter gene qHTS assay in human keratinocytes (AID 1919969). Note: nearly all actives have a fitted effect of over 35% in size.
The target in assay [3] is Gonadotropin-releasing hormone receptor (Homo sapiens) (UniProt P30968). Briefly: Human gonadotropin-releasing hormone receptor (GnRHR) small molecule agonists, calcium flux assay in GnRHR-HEK293 cells (AID 1920063). Note: nearly all actives have a fitted effect of over 35% in size. Note: potency is the fitted concentration of half-maximal effect. The procedure, abridged:
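Tox21-format agonist screen using human GnRHR-expressing HEK293 cells and a fluorescent calcium dye; kinetic 3-min fluorescence reading after compound addition, 15-point concentration series run in triplicate.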
(In general: A change in cytosolic calcium serves as a functional read-out for many receptors and channels.)

Assay [4] is described as follows: G protein-coupled receptor (GPCR) small molecule agonists, calcium flux assay: HEK293 wild type cell line counter screen (AID 1920065). Summed up: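 In this agonist-mode screen, ATP is the positive control and DMSO the vehicle. Cells grow 18 h before a 1 h dye incubation at 37 C; signal is taken at Ex/Em 480/540 over 3 min.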
A short description of assay [5]: p53 small molecule agonists, cell-based qHTS assay with rat liver microsomes (AID 1963578). The procedure, abridged:
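p53RE-bla cells, 4,000/well, pre-incubated 5 h, then given compounds plus rat liver microsomes (0.5 mg/mL final) and NADPH (0.5 mg/mL final). Incubation 16 h at 37 C; beta-lactamase reporter read by LiveBLAzer fluorescence after 2 h at room temperature.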

In assay [6] the target is 5-hydroxytryptamine receptor 2A (Homo sapiens) (UniProt P28223). The experiment in a line: 5-hydroxytryptamine receptor 2A (HTR2A) small molecule antagonists, cell-based qHTS assay (AID 1963586). Note: nearly all actives have a fitted effect of over 45% in size. Summed up:
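Antagonist-mode intracellular calcium assay: DOI (4 nM) added after 5 min compound pre-incubation at room temperature to dye-loaded HTR2A-CHO cells. Fluorescence followed for 3 min, sampled every second.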

For assay [7] the target is unchanged. The experiment in a line: 5-hydroxytryptamine receptor 2A (HTR2A) small molecule agonists, cell-based qHTS assay (AID 1963587). Note: nearly all actives have a fitted effect of over 30% in size. Note: potency is the fitted concentration of half-maximal effect. Summed up:
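HTR2A-CHO cells, plated 18 h at 37 C/5% CO2, dye-loaded 1 h at 37 C; compounds in DMSO added by pin tool (agonist mode). Intracellular calcium flux read as kinetic fluorescence on FDSS over 2 min at 1 s intervals.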

The target of assay [8] is Muscarinic acetylcholine receptor M1 (Homo sapiens) (UniProt P11229). The experiment in a line: Cholinergic receptor muscarinic 1 (CHRM1) small molecule antagonists, cell-based qHTS assay (AID 1963588). Note: nearly all actives have a fitted effect of over 40% in size. Summed up:
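CHRM1-CHO calcium-flux assay, antagonist mode. Cells were seeded 18 h, dye-loaded 1 h at 37 C and given compound for 5 min at RT, then acetylcholine was added at 50nM. FDSS fluorescence was read 3 min; 15 concentrations, three runs.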

The nature of assay [9]: p53 small molecule agonists, cell-based qHTS assay with human liver microsomes: qHTS cell viability counter screen (AID 1963579). Note: nearly all actives have a fitted effect of over 45% in size. The procedure, abridged: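 p53RE-bla cells, 4,000/well, dosed 5 hours after plating, with human liver microsomes (0.5 mg/mL final) plus NADPH (0.5 mg/mL final), 16 hours at 37 C. Viability read as CellTiter-Glo luminescence after 30 min at room temperature.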

Assay [10] is described as follows: p53 small molecule agonists, cell-based qHTS assay with rat liver microsomes: qHTS cell viability counter screen (AID 1963580). Note: nearly all actives have a fitted effect of over 45% in size. The procedure, abridged: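 In HCT-116 cells carrying a p53 response element-bla reporter, compounds were metabolically activated in situ by rat liver microsomes with NADPH over 16 h. Cell ATP content then served as the cytotoxicity measure.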

Assay [11] can be described thus: p53 small molecule agonists, cell-based qHTS assay: qHTS cell viability counter screen (AID 1963581). Note: nearly all actives have a fitted effect of over 45% in size. The procedure, abridged: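 Compounds are pinned onto HCT-116 p53RE-bla cells and left 16 h at 37 C. Following the reporter FRET read, ATP is quantified by CellTiter-Glo luminescence after 30 min at room temperature.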
The target of assay [12] is Muscarinic acetylcholine receptor M1 (Homo sapiens) (UniProt P11229). Briefly: Cholinergic receptor muscarinic 1 (CHRM1) small molecule agonists, cell-based qHTS assay (AID 1963589). Note: nearly all actives have a fitted effect of over 35% in size. Summed up:
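Stable CHRM1-CHO cells (human receptor) were incubated 18 h, dye-loaded for 1 h at 37 C and exposed to test compounds for agonist activity, with calcium-dependent fluorescence followed kinetically.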

Assay [13] can be described thus: cAMP Responsive Elements (CRE) small molecule agonists, cell-based qHTS assay (AID 1963590). The procedure, abridged: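 FRET-based beta-lactamase readout (LiveBLAzer B/G, 2 h RT) quantified CRE activation in HEK 293T CRE-bla cells after 3 h treatment with DMSO-dissolved compounds.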
Assay [14] is described as follows: cAMP Responsive Elements (CRE) small molecule antagonists, cell-based qHTS assay (AID 1963591; active = well fitted inhibition curve with a large enough effect in the signal ratio in the repeat runs, not every such curve was filed as active; the % refers to the signal ratio). Summed up:
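qHTS in CRE-bla HEK 293T cells: compound in DMSO, then 0.25 uM NKH477 (final), 3 h at 37 °C/5% CO2; beta-lactamase FRET read-out after 2 h substrate incubation.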

The target in assay [15] is Beta-2 adrenergic receptor (Homo sapiens) (UniProt P07550). The experiment in a line: Adrenergic beta2 receptor (ADRB2) small molecule antagonists, cell-based qHTS assay (AID 1963592). Note: nearly all actives have a fitted effect of over 50% in size. Note: potency is the fitted concentration of half-maximal effect. Summed up:
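Cells (CHO, stable ADRB2 overexpression) incubated 18-20hr at 37C; compounds added from DMSO; agonist mix (1nM isoproterenol, 100uM IBMX, 25uM Ro-20-1724) added; 0.5hr RT; d2-cAMP and anti-cAMP-cryptate added; 1hr RT; 665/615 nm read.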

In assay [16] the target is D(2) dopamine receptor (Homo sapiens) (UniProt P14416). Briefly: Dopamine D2 receptor (DRD2) small molecule agonists, cell-based qHTS assay (AID 1963594). Note: nearly all actives have a fitted effect of over 35% in size. The procedure, abridged: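 HEK293 cells stably expressing DRD2 were cultured 24 h at 37 C, then given Ro20-1724 (0.1 mM final) and compounds for 10 min at room temperature. NKH477 (200nM) was then added for 30 min. cAMP was read by HTRF.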
Chain of D(2) dopamine receptor (Homo sapiens) (P14416 whole entry, looked up): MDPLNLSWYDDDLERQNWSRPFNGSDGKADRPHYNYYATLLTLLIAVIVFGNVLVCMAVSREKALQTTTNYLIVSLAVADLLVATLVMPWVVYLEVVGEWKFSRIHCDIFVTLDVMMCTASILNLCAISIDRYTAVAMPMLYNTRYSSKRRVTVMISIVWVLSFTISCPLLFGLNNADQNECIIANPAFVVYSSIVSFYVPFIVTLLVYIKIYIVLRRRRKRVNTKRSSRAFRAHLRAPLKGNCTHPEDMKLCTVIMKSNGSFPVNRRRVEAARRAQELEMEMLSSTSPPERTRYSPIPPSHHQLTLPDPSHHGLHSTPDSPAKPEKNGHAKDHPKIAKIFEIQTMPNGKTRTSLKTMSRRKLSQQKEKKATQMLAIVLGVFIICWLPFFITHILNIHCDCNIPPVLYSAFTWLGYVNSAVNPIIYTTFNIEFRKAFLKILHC

For assay [17] the target is unchanged. Briefly: Dopamine D2 receptor (DRD2) small molecule antagonists, cell-based qHTS assay (AID 1963595; active = well fitted inhibition curve with a large enough effect in the signal ratio in the repeat runs, with a control signal flat; the % refers to the signal ratio). Summed up:
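Human DRD2 antagonist qHTS measuring cAMP by HTRF. The cells are exposed to compound for 10 min, then to NKH477 (200 nM) and quinpirole (12 nM) for 30 min at RT, with Ro20-1724 (0.1 mM) present throughout.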

For assay [18], the target named is Beta-2 adrenergic receptor (Homo sapiens) (UniProt P07550). The experiment in a line: Adrenergic beta2 receptor (ADRB2) small molecule agonists, cell-based qHTS assay (AID 1963593).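 Note: CHO cells stably overexpressing human ADRB2.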 The procedure, abridged:
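CHO cells stably over-expressing ADRB2 were plated overnight at 37C, then dosed with compounds plus a stimulation mix containing 100uM IBMX and 25uM Ro-20-1724 for 0.5hr at room temperature. cAMP was measured by HTRF competition, 1hr.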

Assay [19] can be described thus: p53 small molecule agonists, cell-based qHTS assay (AID 1963582; active = well fitted activation curve with a large enough effect in the signal ratio in the repeat runs, not every such curve was filed as active; the % refers to the signal ratio). Summed up:
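Agonist activity was scored from beta-lactamase FRET fluorescence in p53RE-bla cells treated 16 h at 37 C with compounds in DMSO, substrate incubation being 2 h at room temperature.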

Values without a mark were called inactive. Inconclusive results are not listed. Active and inactive are the calls of the source. Unless noted, calls come from the whole dose curve.

Chain of Beta-2 adrenergic receptor (Homo sapiens) (P07550 whole entry, looked up): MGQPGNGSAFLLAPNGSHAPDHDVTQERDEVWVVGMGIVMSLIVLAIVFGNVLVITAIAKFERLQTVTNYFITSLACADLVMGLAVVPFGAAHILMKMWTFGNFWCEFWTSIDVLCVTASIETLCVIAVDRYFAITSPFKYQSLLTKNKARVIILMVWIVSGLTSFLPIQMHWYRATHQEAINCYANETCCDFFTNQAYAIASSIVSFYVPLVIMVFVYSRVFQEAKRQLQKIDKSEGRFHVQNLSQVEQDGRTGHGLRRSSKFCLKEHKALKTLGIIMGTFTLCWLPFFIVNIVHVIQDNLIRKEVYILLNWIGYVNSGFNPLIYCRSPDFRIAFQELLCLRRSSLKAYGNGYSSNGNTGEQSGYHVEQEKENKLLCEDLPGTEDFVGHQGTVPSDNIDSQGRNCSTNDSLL
Chain of 5-hydroxytryptamine receptor 2A (Homo sapiens) (P28223 whole entry, looked up): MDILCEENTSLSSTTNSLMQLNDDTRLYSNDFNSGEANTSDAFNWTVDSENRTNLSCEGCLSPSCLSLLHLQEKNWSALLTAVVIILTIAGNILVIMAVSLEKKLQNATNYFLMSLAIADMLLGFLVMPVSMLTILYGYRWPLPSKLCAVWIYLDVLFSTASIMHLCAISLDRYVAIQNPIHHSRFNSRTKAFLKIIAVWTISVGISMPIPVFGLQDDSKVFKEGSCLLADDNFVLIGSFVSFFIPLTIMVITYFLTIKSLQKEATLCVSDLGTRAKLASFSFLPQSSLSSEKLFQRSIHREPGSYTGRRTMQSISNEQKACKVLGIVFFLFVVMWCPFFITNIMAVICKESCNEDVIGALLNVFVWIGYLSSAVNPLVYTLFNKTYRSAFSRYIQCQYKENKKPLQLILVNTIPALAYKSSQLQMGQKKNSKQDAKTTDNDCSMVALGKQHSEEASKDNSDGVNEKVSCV
Chain of Muscarinic acetylcholine receptor M1 (Homo sapiens) (P11229 whole entry, looked up): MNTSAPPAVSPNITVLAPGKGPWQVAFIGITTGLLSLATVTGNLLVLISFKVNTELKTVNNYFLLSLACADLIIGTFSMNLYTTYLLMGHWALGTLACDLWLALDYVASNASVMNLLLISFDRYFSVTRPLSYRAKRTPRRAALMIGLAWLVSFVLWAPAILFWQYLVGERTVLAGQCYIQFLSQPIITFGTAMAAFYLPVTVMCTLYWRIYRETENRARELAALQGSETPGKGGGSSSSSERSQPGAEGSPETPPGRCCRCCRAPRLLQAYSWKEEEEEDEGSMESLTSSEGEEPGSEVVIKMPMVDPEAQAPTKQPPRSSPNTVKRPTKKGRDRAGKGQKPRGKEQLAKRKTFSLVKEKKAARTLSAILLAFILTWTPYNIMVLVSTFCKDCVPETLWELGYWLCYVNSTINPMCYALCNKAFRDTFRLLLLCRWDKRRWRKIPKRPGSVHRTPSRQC
Chain of Gonadotropin-releasing hormone receptor (Homo sapiens) (P30968 whole entry, looked up): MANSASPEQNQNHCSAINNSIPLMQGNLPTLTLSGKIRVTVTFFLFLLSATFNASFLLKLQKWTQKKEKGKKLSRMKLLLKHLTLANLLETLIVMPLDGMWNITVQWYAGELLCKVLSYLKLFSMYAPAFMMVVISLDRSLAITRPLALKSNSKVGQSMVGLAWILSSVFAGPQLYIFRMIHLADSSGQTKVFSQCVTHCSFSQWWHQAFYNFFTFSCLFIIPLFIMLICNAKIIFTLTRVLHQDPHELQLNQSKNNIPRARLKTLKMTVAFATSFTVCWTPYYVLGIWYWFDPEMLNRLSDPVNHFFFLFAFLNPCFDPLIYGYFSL

As for `CCCOc1sc(C(=O)N2CCC(c3cc(CN)ccc3F)CC2)c(C)c1Br`, the Potency in assay [1] is 17.7 µM (active); in [3], 35.7 µM (active); in assay [7], 50.4 µM (active). The Potency entry in assay [2], in assay [4], in assay [5], in assay [6] and in [8] was “inactive” throughout.

Consider `BrCc1cccc(Oc2ccccc2)c1`, for which the Potency entry in [1], in assay [2], in assay [3], in assay [4], in [9] and in assay [10] was “inactive” in each case. Further, the Potency result in [11], in [6], in assay [7], in assay [8], in [12] and in assay [13] was “inactive” in each case. Besides, the Potency result in assay [14], in assay [15], in [16] and in assay [17] was “inactive” throughout.

`CCCCC/C=C\C/C=C\CCCCCCCC(=O)NC(C)c1ccccc1` (stereo not given): the Potency entry in assay [1], in assay [2], in assay [3], in assay [4], in assay [5] and in [9] was “inactive” each time. For the same compound, the Potency result in [10], in [11], in assay [6], in assay [7], in assay [8] and in assay [12] was “inactive” each time. For the same compound, the Potency result in assay [15], in [18], in assay [16] and in [17] was “inactive” throughout.

For `O=C(O)COc1ccc2ccccc2c1`, the Potency entry in [1], in assay [2], in assay [3], in assay [4], in assay [5] and in assay [10] was “inactive” throughout. The Potency entry in assay [11], in [6], in [7], in assay [8], in assay [12] and in assay [15] was “inactive” in each case. Moreover, the Potency entry in assay [16] and in assay [17] was “inactive” each time.

On to `CC(COc1ccccc1)NN` (stereo not given), for which the Potency entry in [1], in assay [2], in assay [3], in assay [4], in assay [5] and in [9] was “inactive” throughout. The Potency entry in assay [10], in [11], in assay [19], in assay [6], in [7] and in assay [8] was “inactive” in each case. Moreover, the Potency entry in [12], in assay [13], in assay [15], in assay [16] and in assay [17] was “inactive” in each case.

With `O=C(Cl)c1cccc([N+](=O)[O-])c1`, the Potency result in assay [1], in [2], in assay [3], in assay [4], in assay [9] and in [10] was “inactive” throughout. The Potency result in assay [11], in [6], in assay [7], in assay [8], in assay [12] and in assay [14] was “inactive” in each case. For the same compound, the Potency entry in [15], in assay [16] and in assay [17] was “inactive” in each case.

As for `CCOC(=O)COC(=O)c1cc(Oc2ccc(C(F)(F)F)cc2Cl)ccc1[N+](=O)[O-]`, the Potency result in [1], in [2], in [3], in assay [4], in assay [5] and in assay [10] was “inactive” in each case. In addition, the Potency entry in [11], in assay [6], in assay [7], in [8], in [12] and in assay [16] was “inactive” in each case. The Potency in assay [15] is 61.1 µM (active).

`CCn1nc(C)c2c1C(=O)NCC(c1ccc(O)cc1)=N2`: the Potency result in assay [1], in assay [2], in assay [3], in [4], in [5] and in assay [9] was “inactive” in each case. The Potency entry in [10], in assay [11], in [19], in [6], in [8] and in assay [12] was “inactive” each time. The Potency result in assay [13], in assay [15], in assay [18] and in assay [16] was “inactive” each time.

For the origin of these results see PubChem BioAssay (Tox21).
